Test in all cases: DAPPL (digital affinity profiling via proximity ligation, sequencing); 10 mM Tris-HCl pH 7.5, 50 mM NaCl, 1 mM DTT, 4% glycerol, room temperature, 30 min; GST-TFs on glutathione beads, 16-mer random dsDNA library, 0.1% formaldehyde crosslink after washing; high values mean tight binding
For one test, the target named is T1, FLI1 (Homo sapiens, UniProt Q01543 1-452).
T1 sequence: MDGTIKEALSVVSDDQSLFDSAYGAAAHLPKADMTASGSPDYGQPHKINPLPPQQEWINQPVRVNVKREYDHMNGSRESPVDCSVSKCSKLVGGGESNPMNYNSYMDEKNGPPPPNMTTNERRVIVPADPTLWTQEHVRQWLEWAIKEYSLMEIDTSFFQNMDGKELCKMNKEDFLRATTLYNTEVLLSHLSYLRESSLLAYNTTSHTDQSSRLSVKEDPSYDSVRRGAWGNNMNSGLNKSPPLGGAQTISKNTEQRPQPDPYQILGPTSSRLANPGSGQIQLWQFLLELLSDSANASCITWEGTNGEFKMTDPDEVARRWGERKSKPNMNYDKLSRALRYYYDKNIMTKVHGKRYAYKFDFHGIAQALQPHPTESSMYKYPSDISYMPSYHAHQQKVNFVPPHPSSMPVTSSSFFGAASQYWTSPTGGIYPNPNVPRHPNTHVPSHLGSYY
The conditions noted are these: protein: recombinant; tags: N-terminal GST; dsDNA, one strand shown. The method in brief: (§1)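 Binding signal is given per hexamer as its read frequency for a factor divided by its frequency in the tag-only sample. GST-fused human transcription factors were expressed in yeast, captured on glutathione beads, barcoded with DNA and pooled with that sample, then incubated with 200 nmole of a 16-mer random double-stranded DNA library in Tris/NaCl/DTT/glycerol buffer for 30 min at room temperature. The pools were then washed, crosslinked, proximity-ligated, amplified by PCR and sequenced on an Illumina NextSeq500.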

In a further test the target is T2, ELK1 (Homo sapiens, UniProt P19419 1-428).
T2 sequence: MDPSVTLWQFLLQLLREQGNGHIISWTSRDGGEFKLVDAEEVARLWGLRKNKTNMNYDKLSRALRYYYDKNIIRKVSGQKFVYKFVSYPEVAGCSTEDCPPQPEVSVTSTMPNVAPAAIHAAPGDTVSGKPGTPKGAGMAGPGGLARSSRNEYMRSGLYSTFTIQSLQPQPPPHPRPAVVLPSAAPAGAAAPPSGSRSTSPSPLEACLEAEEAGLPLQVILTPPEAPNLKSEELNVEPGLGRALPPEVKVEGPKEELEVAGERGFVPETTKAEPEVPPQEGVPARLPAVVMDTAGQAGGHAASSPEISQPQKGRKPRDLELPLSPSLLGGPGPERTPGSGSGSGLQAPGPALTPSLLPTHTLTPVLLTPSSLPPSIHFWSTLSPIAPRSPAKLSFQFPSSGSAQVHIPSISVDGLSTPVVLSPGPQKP
The conditions noted are these: protein: recombinant; tags: N-terminal GST; dsDNA, one strand shown. The method in brief:
as §1

For the next test, the target named is T3, GABPA (Homo sapiens, UniProt Q06546 1-454).
T3 sequence: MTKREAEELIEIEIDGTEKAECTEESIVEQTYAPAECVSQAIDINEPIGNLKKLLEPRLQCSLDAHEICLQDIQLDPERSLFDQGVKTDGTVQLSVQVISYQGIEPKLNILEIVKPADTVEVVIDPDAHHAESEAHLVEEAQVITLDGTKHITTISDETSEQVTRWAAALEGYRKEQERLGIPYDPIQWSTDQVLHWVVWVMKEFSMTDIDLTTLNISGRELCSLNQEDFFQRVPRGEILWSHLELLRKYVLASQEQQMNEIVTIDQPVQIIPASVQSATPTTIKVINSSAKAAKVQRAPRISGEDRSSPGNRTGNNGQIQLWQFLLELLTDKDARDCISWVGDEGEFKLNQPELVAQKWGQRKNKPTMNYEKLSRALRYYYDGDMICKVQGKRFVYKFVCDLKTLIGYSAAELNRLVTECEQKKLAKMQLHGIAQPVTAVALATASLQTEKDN
The conditions noted are these: protein: recombinant; tags: N-terminal GST; dsDNA, one strand shown. The method in brief: as §1

The next test has as its target T4, ERG (Homo sapiens, UniProt P11308 1-479).
T4 sequence: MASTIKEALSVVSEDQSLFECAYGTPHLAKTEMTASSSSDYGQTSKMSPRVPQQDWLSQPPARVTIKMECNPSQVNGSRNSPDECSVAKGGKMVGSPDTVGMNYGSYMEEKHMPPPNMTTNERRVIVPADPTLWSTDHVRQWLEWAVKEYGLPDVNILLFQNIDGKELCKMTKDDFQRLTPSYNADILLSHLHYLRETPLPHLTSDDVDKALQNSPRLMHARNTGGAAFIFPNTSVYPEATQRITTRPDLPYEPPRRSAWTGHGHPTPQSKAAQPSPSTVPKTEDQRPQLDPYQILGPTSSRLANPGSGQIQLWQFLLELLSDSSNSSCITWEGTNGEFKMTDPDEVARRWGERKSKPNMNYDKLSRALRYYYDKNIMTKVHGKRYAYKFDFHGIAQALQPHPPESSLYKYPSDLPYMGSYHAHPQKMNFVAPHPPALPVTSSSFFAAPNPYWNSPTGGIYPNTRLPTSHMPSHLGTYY
The conditions noted are these: protein: recombinant; tags: N-terminal GST; dsDNA, one strand shown. The method in brief: as §1

The target of the next test is ELF1 (Homo sapiens, UniProt P32519 1-619). The conditions noted are these: protein: recombinant; tags: N-terminal GST; dsDNA, one strand shown. The method in brief: as §1
Chain of ELF1 (P32519 whole entry): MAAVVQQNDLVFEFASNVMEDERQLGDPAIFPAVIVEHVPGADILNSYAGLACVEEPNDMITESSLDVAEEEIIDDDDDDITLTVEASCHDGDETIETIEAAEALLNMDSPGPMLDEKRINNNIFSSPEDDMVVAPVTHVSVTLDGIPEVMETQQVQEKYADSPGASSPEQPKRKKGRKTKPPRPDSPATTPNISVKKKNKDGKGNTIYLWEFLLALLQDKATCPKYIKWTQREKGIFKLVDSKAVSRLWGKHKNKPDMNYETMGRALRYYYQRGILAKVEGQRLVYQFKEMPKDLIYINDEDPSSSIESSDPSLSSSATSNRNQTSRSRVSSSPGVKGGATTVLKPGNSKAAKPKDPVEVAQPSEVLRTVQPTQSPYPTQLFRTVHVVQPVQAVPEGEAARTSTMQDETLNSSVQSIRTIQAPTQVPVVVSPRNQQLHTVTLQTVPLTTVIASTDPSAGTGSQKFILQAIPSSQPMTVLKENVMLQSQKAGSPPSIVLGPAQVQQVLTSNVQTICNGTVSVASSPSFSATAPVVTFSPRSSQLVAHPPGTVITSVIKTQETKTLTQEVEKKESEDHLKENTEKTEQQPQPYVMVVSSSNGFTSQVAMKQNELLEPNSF
The target in the next test is T5, EHF (Homo sapiens, UniProt Q9NZC4 1-300).
T5 sequence: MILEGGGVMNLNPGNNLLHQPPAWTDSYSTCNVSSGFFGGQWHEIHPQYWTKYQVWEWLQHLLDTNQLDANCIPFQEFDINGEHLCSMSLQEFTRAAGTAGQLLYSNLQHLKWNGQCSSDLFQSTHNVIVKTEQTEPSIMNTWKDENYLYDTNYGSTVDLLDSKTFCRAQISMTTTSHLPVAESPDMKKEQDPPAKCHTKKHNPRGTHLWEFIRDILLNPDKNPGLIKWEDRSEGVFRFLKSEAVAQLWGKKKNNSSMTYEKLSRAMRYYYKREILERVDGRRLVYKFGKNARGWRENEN
The conditions noted are these: protein: recombinant; tags: N-terminal GST; dsDNA, one strand shown. The method in brief: as §1

The target in another test is SPI1 (Homo sapiens, UniProt P17947 1-270). The conditions noted are these: protein: recombinant; tags: N-terminal GST; dsDNA, one strand shown. The method in brief:
as §1

The target in a further test is SPIB (Homo sapiens, UniProt Q01892 1-262). The conditions noted are these: protein: recombinant; tags: N-terminal GST; dsDNA, one strand shown. The method in brief:
as §1

The next test addresses T6, ELK3 (Homo sapiens, UniProt P41970 1-407).
T6 sequence: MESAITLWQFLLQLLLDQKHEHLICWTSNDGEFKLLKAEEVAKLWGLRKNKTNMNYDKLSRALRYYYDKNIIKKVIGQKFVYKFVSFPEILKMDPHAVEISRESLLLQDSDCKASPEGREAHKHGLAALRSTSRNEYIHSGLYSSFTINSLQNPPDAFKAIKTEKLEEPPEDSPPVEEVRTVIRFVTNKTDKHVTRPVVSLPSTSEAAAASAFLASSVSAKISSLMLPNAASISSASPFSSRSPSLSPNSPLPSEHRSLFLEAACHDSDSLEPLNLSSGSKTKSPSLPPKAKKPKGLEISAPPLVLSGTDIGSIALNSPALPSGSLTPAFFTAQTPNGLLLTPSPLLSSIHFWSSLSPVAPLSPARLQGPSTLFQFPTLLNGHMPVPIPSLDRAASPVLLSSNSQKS
The conditions noted are these: protein: recombinant; tags: N-terminal GST; dsDNA, one strand shown. The method in brief: as §1

In another test the target is T7, FEV (Homo sapiens, UniProt Q99581 1-238).
T7 sequence: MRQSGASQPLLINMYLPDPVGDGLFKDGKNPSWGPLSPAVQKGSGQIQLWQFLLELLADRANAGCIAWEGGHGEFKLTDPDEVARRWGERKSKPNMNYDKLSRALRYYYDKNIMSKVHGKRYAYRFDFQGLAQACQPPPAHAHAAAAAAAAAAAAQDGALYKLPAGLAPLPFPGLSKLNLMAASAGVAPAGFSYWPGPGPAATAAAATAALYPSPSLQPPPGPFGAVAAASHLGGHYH
The conditions noted are these: protein: recombinant; tags: N-terminal GST; dsDNA, one strand shown. The method in brief: as §1

For another test, the target named is ETV5 (Homo sapiens, UniProt P41161 1-510). The conditions noted are these: protein: recombinant; tags: N-terminal GST; dsDNA, one strand shown. The method in brief:
as §1

In a further test the target is HSF1 (Homo sapiens, UniProt Q00613 1-529). The conditions noted are these: protein: recombinant; tags: N-terminal GST; chain copies: 3; dsDNA, one strand shown. The method in brief: as §1
Chain of HSF1 (Q00613 whole entry): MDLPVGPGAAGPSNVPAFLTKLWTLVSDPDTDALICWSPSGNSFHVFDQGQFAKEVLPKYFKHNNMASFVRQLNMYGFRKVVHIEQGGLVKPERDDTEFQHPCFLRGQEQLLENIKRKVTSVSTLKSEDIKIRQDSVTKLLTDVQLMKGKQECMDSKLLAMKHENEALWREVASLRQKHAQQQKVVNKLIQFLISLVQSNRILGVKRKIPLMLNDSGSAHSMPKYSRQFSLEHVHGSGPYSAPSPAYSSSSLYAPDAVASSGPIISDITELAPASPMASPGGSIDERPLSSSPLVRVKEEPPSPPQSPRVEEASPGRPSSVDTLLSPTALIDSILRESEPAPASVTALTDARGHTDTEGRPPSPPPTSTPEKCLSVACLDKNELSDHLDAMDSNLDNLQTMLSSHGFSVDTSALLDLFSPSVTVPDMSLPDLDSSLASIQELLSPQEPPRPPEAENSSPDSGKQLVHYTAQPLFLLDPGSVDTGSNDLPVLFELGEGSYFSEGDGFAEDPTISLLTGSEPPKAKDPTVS
A further test concerns the target T8, SPIC (Homo sapiens, UniProt Q8N5J4 1-248).
T8 sequence: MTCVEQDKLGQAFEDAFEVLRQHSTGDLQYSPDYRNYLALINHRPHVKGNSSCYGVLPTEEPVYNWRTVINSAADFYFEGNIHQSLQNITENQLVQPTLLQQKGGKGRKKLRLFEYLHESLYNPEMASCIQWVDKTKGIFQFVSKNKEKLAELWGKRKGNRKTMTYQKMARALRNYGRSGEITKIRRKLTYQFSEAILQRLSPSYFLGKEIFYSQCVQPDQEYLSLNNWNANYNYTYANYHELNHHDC
The conditions noted are these: protein: recombinant; tags: N-terminal GST; dsDNA, one strand shown. The method in brief: as §1

For another test, the target named is ELF4 (Homo sapiens, UniProt Q99607 1-663). The conditions noted are these: protein: recombinant; tags: N-terminal GST; dsDNA, one strand shown. The method in brief:
as §1

A further test concerns the target T9, ELK4 (Homo sapiens, UniProt P28324-2 1-405).
T9 sequence: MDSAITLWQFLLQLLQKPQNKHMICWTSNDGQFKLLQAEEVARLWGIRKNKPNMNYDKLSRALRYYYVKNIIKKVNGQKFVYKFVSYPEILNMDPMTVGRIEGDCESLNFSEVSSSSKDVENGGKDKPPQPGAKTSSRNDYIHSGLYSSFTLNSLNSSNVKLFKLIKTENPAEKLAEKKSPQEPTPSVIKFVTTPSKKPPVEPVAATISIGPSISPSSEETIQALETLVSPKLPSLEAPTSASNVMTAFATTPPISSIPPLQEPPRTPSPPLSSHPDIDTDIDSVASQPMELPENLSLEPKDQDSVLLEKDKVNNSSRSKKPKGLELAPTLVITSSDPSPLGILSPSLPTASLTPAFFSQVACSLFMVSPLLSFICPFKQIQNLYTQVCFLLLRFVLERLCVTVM
The conditions noted are these: protein: recombinant; tags: N-terminal GST; dsDNA, one strand shown. The method in brief: as §1

A further test concerns the target T10, ETV2 (Homo sapiens, UniProt O00321 1-342).
T10 sequence: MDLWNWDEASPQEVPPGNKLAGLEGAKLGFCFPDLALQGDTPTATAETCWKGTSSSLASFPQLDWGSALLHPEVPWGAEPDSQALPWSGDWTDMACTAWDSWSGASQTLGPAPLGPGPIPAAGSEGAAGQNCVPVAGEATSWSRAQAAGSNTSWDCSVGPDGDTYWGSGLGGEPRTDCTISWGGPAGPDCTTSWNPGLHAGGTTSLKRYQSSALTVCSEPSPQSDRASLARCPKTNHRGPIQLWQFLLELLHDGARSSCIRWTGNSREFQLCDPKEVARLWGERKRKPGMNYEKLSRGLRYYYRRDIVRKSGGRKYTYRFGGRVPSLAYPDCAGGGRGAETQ
The conditions noted are these: protein: recombinant; tags: N-terminal GST; dsDNA, one strand shown. The method in brief:
as §1

The next test addresses T11, ELF3 (Homo sapiens, UniProt P78545 1-371).
T11 sequence: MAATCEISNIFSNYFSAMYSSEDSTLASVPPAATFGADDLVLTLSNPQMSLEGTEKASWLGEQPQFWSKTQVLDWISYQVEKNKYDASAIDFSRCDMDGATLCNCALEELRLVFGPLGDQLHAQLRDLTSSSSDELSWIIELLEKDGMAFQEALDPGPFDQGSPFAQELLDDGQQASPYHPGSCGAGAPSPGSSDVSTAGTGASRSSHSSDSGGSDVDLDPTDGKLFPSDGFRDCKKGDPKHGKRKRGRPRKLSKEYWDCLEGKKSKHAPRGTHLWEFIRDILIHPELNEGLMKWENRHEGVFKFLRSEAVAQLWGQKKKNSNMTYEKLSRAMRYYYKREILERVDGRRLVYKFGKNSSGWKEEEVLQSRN
The conditions noted are these: protein: recombinant; tags: N-terminal GST; dsDNA, one strand shown. The method in brief:
as §1

In another test the target is CRX (Homo sapiens, UniProt O43186 1-299). The conditions noted are these: protein: recombinant; tags: N-terminal GST; dsDNA, one strand shown. The method in brief:
as §1

The next test deals with ETV1 (Homo sapiens, UniProt P50549 1-477). The conditions noted are these: protein: recombinant; tags: N-terminal GST; dsDNA, one strand shown. The method in brief: as §1
Chain of ETV1 (P50549 whole entry): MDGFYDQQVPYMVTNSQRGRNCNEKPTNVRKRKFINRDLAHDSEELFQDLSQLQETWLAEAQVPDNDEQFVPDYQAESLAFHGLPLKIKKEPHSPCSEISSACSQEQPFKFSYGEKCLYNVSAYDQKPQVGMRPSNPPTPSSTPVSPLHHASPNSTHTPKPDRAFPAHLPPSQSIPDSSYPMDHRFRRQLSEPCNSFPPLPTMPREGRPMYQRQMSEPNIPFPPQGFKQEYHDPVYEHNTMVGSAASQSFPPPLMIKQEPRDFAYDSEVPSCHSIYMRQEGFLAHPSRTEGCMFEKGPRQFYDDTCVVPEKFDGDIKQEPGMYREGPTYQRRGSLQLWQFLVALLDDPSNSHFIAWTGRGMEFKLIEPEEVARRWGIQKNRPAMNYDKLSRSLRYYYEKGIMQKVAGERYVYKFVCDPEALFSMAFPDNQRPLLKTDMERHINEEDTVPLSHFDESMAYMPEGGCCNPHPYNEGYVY

From publication PMC7862700, “An all-to-all approach to the identification of sequence-specific readers for epigenetic DNA modifications on cytosine” come the findings set out here.

Chain of ELF4 (Q99607 whole entry): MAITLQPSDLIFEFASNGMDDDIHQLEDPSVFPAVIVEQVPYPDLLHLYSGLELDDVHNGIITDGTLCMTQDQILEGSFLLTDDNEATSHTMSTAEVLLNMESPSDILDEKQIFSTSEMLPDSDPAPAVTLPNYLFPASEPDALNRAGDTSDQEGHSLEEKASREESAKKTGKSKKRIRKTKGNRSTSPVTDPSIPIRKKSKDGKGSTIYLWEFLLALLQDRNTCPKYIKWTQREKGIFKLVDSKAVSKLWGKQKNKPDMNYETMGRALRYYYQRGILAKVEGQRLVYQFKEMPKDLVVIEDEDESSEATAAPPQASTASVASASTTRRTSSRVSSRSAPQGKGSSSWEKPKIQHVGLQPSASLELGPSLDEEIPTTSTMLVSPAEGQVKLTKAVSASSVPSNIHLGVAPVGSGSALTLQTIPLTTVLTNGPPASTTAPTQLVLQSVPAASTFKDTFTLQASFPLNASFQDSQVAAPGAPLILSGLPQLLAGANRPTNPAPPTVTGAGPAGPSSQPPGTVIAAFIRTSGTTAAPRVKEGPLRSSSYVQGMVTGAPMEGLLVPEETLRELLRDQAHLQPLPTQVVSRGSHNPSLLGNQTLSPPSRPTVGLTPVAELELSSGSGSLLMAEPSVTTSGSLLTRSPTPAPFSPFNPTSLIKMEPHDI
Chain of ETV5 (P41161 whole entry): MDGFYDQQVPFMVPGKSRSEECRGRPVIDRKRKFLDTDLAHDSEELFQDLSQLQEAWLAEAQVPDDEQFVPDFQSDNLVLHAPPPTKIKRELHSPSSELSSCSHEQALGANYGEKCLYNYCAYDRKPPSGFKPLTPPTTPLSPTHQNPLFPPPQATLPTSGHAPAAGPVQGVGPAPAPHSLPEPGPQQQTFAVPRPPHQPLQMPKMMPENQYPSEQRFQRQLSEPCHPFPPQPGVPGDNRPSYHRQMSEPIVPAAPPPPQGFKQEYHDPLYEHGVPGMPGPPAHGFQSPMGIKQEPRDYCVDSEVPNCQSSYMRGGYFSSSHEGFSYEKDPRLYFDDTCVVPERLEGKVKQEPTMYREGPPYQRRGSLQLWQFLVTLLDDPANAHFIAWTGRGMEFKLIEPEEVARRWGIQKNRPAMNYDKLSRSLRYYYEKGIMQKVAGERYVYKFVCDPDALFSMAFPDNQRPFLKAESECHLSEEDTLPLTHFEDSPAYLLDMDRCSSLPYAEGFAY
Chain of CRX (O43186 whole entry): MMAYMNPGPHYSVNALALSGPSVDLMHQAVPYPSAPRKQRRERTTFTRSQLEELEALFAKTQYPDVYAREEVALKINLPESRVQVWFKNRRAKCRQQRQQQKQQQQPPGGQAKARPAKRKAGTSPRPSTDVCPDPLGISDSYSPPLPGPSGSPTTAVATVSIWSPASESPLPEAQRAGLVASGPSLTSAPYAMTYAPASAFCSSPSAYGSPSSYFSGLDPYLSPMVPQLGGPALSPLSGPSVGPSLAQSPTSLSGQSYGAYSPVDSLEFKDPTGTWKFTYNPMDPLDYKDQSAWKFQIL
Chain of SPIB (Q01892 whole entry): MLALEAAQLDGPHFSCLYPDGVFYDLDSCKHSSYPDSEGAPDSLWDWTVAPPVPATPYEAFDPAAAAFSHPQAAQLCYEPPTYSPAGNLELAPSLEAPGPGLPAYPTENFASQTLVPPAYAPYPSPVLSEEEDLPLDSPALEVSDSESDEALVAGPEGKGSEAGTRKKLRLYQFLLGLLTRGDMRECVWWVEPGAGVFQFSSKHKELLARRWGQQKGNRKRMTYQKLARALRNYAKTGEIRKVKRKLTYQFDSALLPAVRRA

Regarding ATTTTC, the binding signal with FLI1 was 1.47 fold enrichment (6-mer frequency, TF over GST control); with ELK1 it was 1.35 fold enrichment (6-mer frequency, TF over GST control); with GABPA, 1.46 fold enrichment (6-mer frequency, TF over GST control); with ERG, 1.46 fold enrichment (6-mer frequency, TF over GST control); with ELF1 it was 1.31 fold enrichment (6-mer frequency, TF over GST control); in the test with EHF, 1.49 fold enrichment (6-mer frequency, TF over GST control). Further, the binding signal is 1.56 fold enrichment (6-mer frequency, TF over GST control) with SPI1; 1.41 fold enrichment (6-mer frequency, TF over GST control) in the test with SPIB; 1.31 fold enrichment (6-mer frequency, TF over GST control) with ELK3; 1.35 fold enrichment (6-mer frequency, TF over GST control) with FEV; 1.44 fold enrichment (6-mer frequency, TF over GST control) with ETV5; 2.04 fold enrichment (6-mer frequency, TF over GST control) in the test with HSF1. Also, the binding signal in the test with SPIC is 1.44 fold enrichment (6-mer frequency, TF over GST control); with ELF4 it was 1.64 fold enrichment (6-mer frequency, TF over GST control); in the test with ELK4 it was 1.5 fold enrichment (6-mer frequency, TF over GST control); with ETV2, 1.63 fold enrichment (6-mer frequency, TF over GST control); in the test with ELF3, 1.48 fold enrichment (6-mer frequency, TF over GST control); with CRX it was 1.67 fold enrichment (6-mer frequency, TF over GST control). In the test with ETV1, the binding signal was 1.4 fold enrichment (6-mer frequency, TF over GST control).
